Results as given in ChEMBL document CHEMBL1157539, “Thousands of chemical starting points for antimalarial lead identification” (Nature, 2010).

What was measured:
Type in all cases: functional
Plasmodium falciparum [1] = assay: GSK_TCMDC: Inhibition of Plasmodium falciparum 3D7 in whole red blood cells, using parasite LDH activity as an index of growth. Test compounds present at 2uM
Plasmodium falciparum [2] = assay: GSK_TCMDC: Inhibition of Plasmodium falciparum Dd2 in whole red blood cells, using parasite LDH activity as an index of growth. Test compounds present at 2uM
HepG2 = assay: GSK_TCMDC: Percent inhibition of human HepG2 cell line. Test compounds present at 10uM.

| Structure (SMILES) | Inhibition (Plasmodium falciparum [1]) | Inhibition (Plasmodium falciparum [2]) | Inhibition (HepG2) |
| --- | --- | --- | --- |
| O=C(Nc1cccc(CN2CCCN(CC3CC3)CC2)c1)c1ccc(Cl)c(Cl)c1.O=C(O)C(F)(F)F | 92% | 5% | 13% |
| Cl.OC(c1ccccc1)C1CN(CCC2CC3CCC2C3)CCC1(O)c1ccccc1 (stereo unspecified) | 97% | 99% | 0% |
| CCc1cc(CNC2CCN(CCc3c(F)cnc4ccc(OC)nc34)CC2)cc2c1OCCO2.Cl | 100% | 94% | 46% |
| O=C(Nc1ccccc1O)c1ccc(S(=O)(=O)c2ccc(Cl)cc2)cc1 | 90% | 85% | 18% |
| c1ccc(-c2csc(Nc3nc4cc5c(cc4s3)OCO5)n2)nc1 | 81% | 99% | 46% |
| Cl.N#CCc1ccc(Nc2nccc(Nc3ccc(Oc4ccccc4)cc3)n2)cc1 | 98% | 47% | 0% |
| COc1cc(C=CC(=O)N2CCC(CCN3CCC(c4c[nH]c5ccccc45)CC3)CC2)cc(OC)c1 | 92% | 23% | 39% |
| Cc1nc(N/C=C/c2ccc(O)cc2)cc(N2CCCC2)n1 | 93% | 54% | 0% |
| CS(=O)(=O)CCNCc1ccc(-c2ccc3c(Nc4ccc(Oc5ccccn5)cc4)ccnc3c2)o1 | 100% | 99% | 0% |
| CC(C)c1ccc(CN2CCCCC(NC(=O)c3cc(-c4ccccc4Cl)cs3)C2)cc1.O=C(O)C(F)(F)F (stereo unspecified) | 100% | 64% | 8% |
| COc1cccc(-c2c(C#N)c(N)nc3c2c(C)nn3-c2ccccc2)c1O | 100% | 100% | 4% |
| Cc1nc2nc(N)nc(N)c2c(C)c1Cc1c(Cl)cccc1Cl.Cl | 94% | 5% | 7% |
| O=C(Nc1ccccc1)N(Cc1cccc(-c2ccc(CNC3CCCC3)cc2)c1)C1CCN(Cc2ccccc2)CC1.O=C(O)C(F)(F)F | 100% | 96% | 100% |
| CC1CC(NCCCNc2cc(=O)c3ccccc3[nH]2)c2c1cc(Cl)c(Cl)c2Cl (stereo unspecified) | 98% | 70% | 1% |
| Fc1ccccc1COc1ccc(Nc2ncnc3ccc(I)cc23)cc1Cl | 90% | 37% | 17% |
| COc1ccc2ncc(F)c(CCN3C[C@H](CNCc4cc(F)c5c(c4)NC(=O)CO5)[C@H](O)C3)c2n1.Cl | 94% | 23% | 3% |
| Cc1cc(NC(=O)Nc2ccc(N(C)C)cc2)c2cc(Cl)ccc2n1.Cl | 100% | 50% | 0% |
| CCCn1cnc2cc(C(=O)Nc3ccc(-c4cccc(CN(C)C)c4)cc3)ccc2c1=O | 95% | 6% | 26% |
| O=C(/C=C/c1ccc(Cl)c(Cl)c1)NCCCCCN1CCC(CCNC(=O)/C=C/c2ccc(Cl)c(Cl)c2)CC1 | 100% | 56% | 68% |
| CN1CCN(c2cc(NC(=O)c3ccc(-c4ccc(C#N)cc4)cc3)ccc2Cl)CC1 | 100% | 94% | 29% |
| N=C(N)Nc1nc(-c2cccc(NC(=O)NCc3cccc4ccccc34)c2)cs1 | 100% | 32% | 14% |
| N#Cc1ccccc1C(=O)N(Cc1cncn1Cc1cccc(F)c1)CC1CC1 | 100% | 92% | 0% |
| Cn1c(=O)c(-c2c(Cl)cccc2Cl)cc2cnc(Nc3ccc(N4CCOCC4)cc3)nc21 | 98% | 97% | 64% |
| O=C(O)C(F)(F)F.O=[N+]([O-])c1cccc(CNC2CCN(Cc3ccc(Cl)c(Cl)c3)CC2)c1 | 100% | 71% | 5% |

| Structure (SMILES) | Inhibition (Plasmodium falciparum [1]) | Inhibition (Plasmodium falciparum [2]) | Inhibition (HepG2) |
| --- | --- | --- | --- |
| CCn1ccc2c(N3CCCC3=O)cc(C(=O)N[C@@H](Cc3ccccc3)[C@H](O)CNC3CCCCC3)cc21 | 99% | 98% | 12% |
| CN1C(=CC(=O)NC(=O)c2ccccc2)C(C)(C)c2ccccc21 | 93% | 89% | 0% |
| CC1CCN(CC[C@H]2CCCN2S(=O)(=O)c2cccc(NC(=O)Nc3ccc(C(F)(F)F)cc3)c2)CC1 | 100% | 41% | 12% |
| CCOC(=O)C1CCN(CCOc2cc(NC(=O)/C=C/c3ccccc3Cl)ccc2Br)CC1.O=C(O)C(=O)O | 87% | 29% | 6% |
| COc1ccc2nccc([C@@H](O)CN3CCC(NCCOc4cccc(F)c4F)CC3)c2c1.O=C(O)C(=O)O | 100% | 85% | 9% |
| Cc1ccccc1C1CCN(C2CCC(NC(=O)c3cc(-c4ccccc4)oc3C)CC2)CC1 (stereo unspecified) | 100% | 32% | 46% |
| O=c1c(Br)c(C(F)(F)F)[nH]c2ccc(Oc3ccccc3)cc12 | 91% | 17% | 6% |
| Cc1ccc(NC(=O)c2ccc3ncccc3c2)cc1OC1CCN(CCC(C)C)CC1.O=C(O)C(F)(F)F | 94% | 48% | 2% |
| O=C(NCCCCCN1CCCN(C(=O)Nc2ccc(Cl)c(C(F)(F)F)c2)CC1)C1CC1c1ccc(Cl)c(Cl)c1 (stereo unspecified) | 100% | 1% | 41% |
| O=C(NCCCCN1CCN(c2cccc3ccccc23)CC1)c1ccc(NC(=O)c2ccc(Cl)cc2)cc1 | 100% | 64% | 38% |
| COc1ccc(S(=O)(=O)Nc2ccc(C(=O)NCc3ccccc3C(F)(F)F)cc2)cc1N1CCN(CC2CC2)CC1.O=C(O)C(F)(F)F | 92% | 5% | 27% |
| O=C(C1CCCC1)N1CCOC(CCN2CCC(c3ccccc3)CC2)(c2ccc(Cl)c(Cl)c2)C1 (stereo unspecified) | 88% | 77% | 16% |
| O=C(/C=C/c1cccc(Cl)c1)NCCCCCN1CCC(c2c[nH]c3ccccc23)CC1 | 89% | 17% | 46% |
| Cc1cccc2nc(-c3ccc(-c4ccc(C(=O)NCCc5cn(C)cn5)cc4)s3)[nH]c12 | 88% | 8% | 0% |
| Fc1ccc2[nH]c(-c3ccc(-c4ccc(CN5CCN(CCN6CCOCC6)CC5)cc4)cc3)nc2c1.O=C(O)C(F)(F)F | 100% | 100% | 38% |
| CCCCCCCCc1c(C)[nH]c(C)c(Cl)c1=O | 96% | 95% | 0% |
| Cc1nnc(Sc2ncnc3scc(-c4ccc(F)cc4)c23)s1 | 99% | 50% | 13% |
| CCNc1cc(C(=O)N[C@@H](Cc2ccccc2)[C@H](O)CN[C@@H](C)c2cccc(OC)c2)cc(N2CCCC2=O)c1.O=CO | 95% | 65% | 5% |
| CC(Cc1ccc(NC(=O)COc2ccc(CC(C)NCCc3cccc(Cl)c3)cc2)cc1)NCCc1cccc(Cl)c1 (stereo unspecified) | 100% | 98% | 100% |
| Fc1cccc(COc2ccc(Nc3ncnc4ccc(C#C[C@H]5CCCN5)cc34)cc2Cl)c1 | 91% | 26% | 7% |
| COc1cc(C(=O)NC2CCN(Cc3ccccc3)CC2)ccc1-c1cc2cc(Cl)c(Cl)cc2[nH]1.O=C(O)C(F)(F)F | 100% | 100% | 33% |
| CCc1cn(C)c2c(N3CCCC3=O)cc(C(=O)N[C@@H](Cc3ccccc3)[C@H](O)CNC3CCCCC3)cc12 | 97% | 98% | 8% |
| CCOC(=O)c1ccc(NC(=O)Nc2cccc(-c3cccc(-c4nc5cccc(C)c5[nH]4)c3)c2)cc1 | 100% | 99% | 37% |
